Bioassay records: PubChem, National Center for Advancing Translational Sciences (NCATS)
This is one part of a sample in which hits are shown more often than they occur.
DT40 TDP1 CPT: DT40-hTDP1 cell growth loss with CPT | chicken DT40 Tdp1-/-;hTDP1 cells + 20 nM CPT, ATP luminescence, 48 h | Potency, µM (highest dose often 46.2 µM), for the others: at the highest dose activity change, negative = growth inhibition, usual class: inhibitors | AID 686979 | 12% of 420,000 active; also: potency is read from the fitted curve at half-maximal effect; nearly all actives have a fitted effect of over 55% in size
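Chicken DT40 Tdp1-/- cells complemented with human TDP1, 400 cells/well, exposed to compounds plus 20 nM camptothecin for at least 48 h at 37 C; viability read as ATP content by CellTiter-Glo luminescence.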
12-LOX inh: ALOX12 (human) lipoxygenase inhibition; purified 12hLO, xylenol orange hydroperoxide absorbance; 1.1% of 580,000 active; P18054; Potency, µM (titrated, usually from 108 µM), for the others: at the top dose activity change, negative = inhibition, actives largely listed as inhibitors; also: potency is read from the fitted curve at half-maximal effect
Target sequence (P18054 whole entry, looked up): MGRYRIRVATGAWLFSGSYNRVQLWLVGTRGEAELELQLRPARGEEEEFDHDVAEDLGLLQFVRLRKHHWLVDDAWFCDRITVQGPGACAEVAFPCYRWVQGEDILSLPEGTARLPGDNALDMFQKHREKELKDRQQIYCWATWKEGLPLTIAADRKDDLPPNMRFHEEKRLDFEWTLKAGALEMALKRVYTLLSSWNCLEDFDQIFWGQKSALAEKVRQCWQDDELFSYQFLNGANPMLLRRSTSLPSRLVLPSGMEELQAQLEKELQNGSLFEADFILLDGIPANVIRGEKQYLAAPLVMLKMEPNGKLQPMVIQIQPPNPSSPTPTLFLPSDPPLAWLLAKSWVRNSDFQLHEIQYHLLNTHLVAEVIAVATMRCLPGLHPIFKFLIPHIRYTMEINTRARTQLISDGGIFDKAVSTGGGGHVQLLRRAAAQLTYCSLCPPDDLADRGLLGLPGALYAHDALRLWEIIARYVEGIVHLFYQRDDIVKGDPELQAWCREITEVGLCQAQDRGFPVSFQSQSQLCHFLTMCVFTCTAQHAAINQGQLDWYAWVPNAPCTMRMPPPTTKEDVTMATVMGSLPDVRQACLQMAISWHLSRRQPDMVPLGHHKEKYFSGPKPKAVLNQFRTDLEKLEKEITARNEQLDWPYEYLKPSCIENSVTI
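Purified human 12hLO at 150 nM in 25 mM Hepes, 0.01% Triton X-100, pH 7.0, preincubated 15 min at room temperature with compound. Reaction started with 40 uM arachidonic acid, 30 min at room temperature. Hydroperoxide measured by Fe-xylenol orange, 573/405 nm absorbance ratio.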
DT40 TDP1 no CPT: qHTS for Inhibitors of human tyrosyl-DNA phosphodiesterase 1 (TDP1): qHTS in cells in absence of CPT; 15% of 420,000 active; AID 686978, 2013; Potency, µM (doses to about 46.2 µM), without a hit: at the highest dose activity change, negative = growth inhibition, usual class: inhibitors; DT40 Tdp1-/- hTDP1 cells, no CPT, ATP luminescence, 48 h; also: potency is read from the fitted curve at half-maximal effect; nearly all actives have a fitted effect of over 55% in size
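Luminescent ATP content (CellTiter-Glo) served as the growth readout. Knockout chicken DT40 cells expressing human TDP1 were exposed to compounds without camptothecin for a minimum 48 hr at 37 °C.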
HT1080 IDH1KD tx: toxicity to HT-1080 IDH1 knockdown cells (counter line); AID 686971; Potency, µM (top dose mostly 46.1 µM), without a hit: top-dose activity, negative = toxicity, hits mostly cytotoxic; HT-1080 IDH1 knockdown viability, ATP luminescence, 48 h; 2% of 360,000 active;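 also: potency is read from the fitted curve at half-maximal effect; 0% = DMSO wells and -100% = cell-free medium wells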
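% activity derives from luminescence (CellTiter-Glo), normalised to DMSO and no-cell wells. HT-1080-IDH1KD cells, 750/well, had 48 h compound exposure at 37 °C.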
HT1080NT lethal: kills 2HG-producing HT-1080-NT fibrosarcoma cells | HT-1080-NT fibrosarcoma viability, CellTiter-Glo ATP luminescence, 48 h | Potency, µM (titrated, usually from 46.1 µM), without a hit: at the highest dose activity, negative = less viability, most hits filed as cytotoxic | 1.6% of 360,000 active | AID 686970;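 also: NT is the 2HG producing partner of a matched IDH1 knockdown line; potency is read from the fitted curve at half-maximal effect; 0% = DMSO-treated cells and -100% = media-only wells without cells; nearly all actives have a fitted effect of over 55% in size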
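Luminescent CellTiter-Glo readout after 48 hours of compound exposure at 37 degrees C defined viability of HT-1080-NT cells. Activity was normalized to DMSO wells and cell-free media wells; concentration-response curves were fitted and assigned curve classes.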
IL1B secr inh: blocks inflammasome-driven IL-1 beta release; 4.7% of 360,000 active; AID 743279; activity change, % at 57.5 µM; THP-1 LPS/ATP IL-1B secretion, AlphaLISA, 16 h; stronger effect = lower value; in the data active = activity change below about -50%; inconclusive = mostly about -30% to -49%
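THP-1 cells pretreated 1 hr with compounds (up to 57.5 uM final), then stimulated with LPS (250 ng/mL final) plus ATP (1.25 mM final); secreted IL-1B measured by AlphaLISA after 16 hr, decreased signal indicating inhibition.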
Starred values were filed as active, the others as inactive; ? = inconclusive; · = no result given; [ ] = dose if it differs, or a comment. Unless noted, calls follow the shape of the dose curve; as a rule, active = well fitted curve in the direction sought with a large enough effect; inconclusive = small, poorly fitted or top-dose-only effect, or another doubt; inactive = no such curve, though single readings can be large; an effect the other way counts as inactive or inconclusive. Unless noted, % is scaled to controls: 0 for no effect and ±100 for the full control effect.

SMILES	DT40 TDP1 CPT	12-LOX inh	DT40 TDP1 no CPT	HT1080 IDH1KD tx	HT1080NT lethal	IL1B secr inh
COC(=O)NC1(C(F)(F)F)C(=O)Nc2c1c(=O)n(C)c(=O)n2C (stereo not drawn)	-4%	13%	2%	25%	5%	-4
CCOc1cc2c(cc1NC(=O)CCC(=O)c1ccc(C)cc1)OC(C)C2 (stereo not drawn)	·	4.5µM*	·	·	·	·
CCCCNC(=S)N1CCN(c2ccccc2Cl)CC1	-4%	-27%	-25%	5%	13%	-58*
CN(C)c1cc(NC(=O)CNC(C)(C)C)c(O)c2c1C[C@@H]1C[C@H]3[C@H](N(C)C)C(=O)C(C(N)=O)=C(O)[C@@]3(O)C(=O)C1=C2O	·	-29%[57.4 µM]	·	·	·	·
CCc1nn(C(C)C(=O)N2CCN(c3cccc(C(F)(F)F)c3)CC2)c(=O)c2cc3occc3n12 (stereo not drawn)	?	0%	23µM*	·	·	·
NC(=S)N/N=C/c1cc([N+](=O)[O-])ccc1Cl	-6%	-2%	-16%	4%	4%	-24
CCc1ccccc1NC(=O)Cn1c(=O)c(-c2noc(C)n2)c2n(c1=O)CCCC2	·	45%	·	·	·	·
O=S1(=O)N[C@H](Cc2ccccc2)COc2cccc(N3CCCCC3)c21	·	-8%	·	·	·	·
O=C(/C=C/c1ccccc1)c1c[nH]c2ccccc12	-20%	0%	-1%	0%	-1%	?
Cc1ccc(-c2nc3ncccc3o2)cc1NC(=O)c1ccc(-c2cccc(Cl)c2C)o1	?	-24%	0%	·	·	·
Cc1cc2nc(-c3ccc(Cl)cc3)c(CC(C)(C)C)n2c(C)c1Br	15µM*	?	?	-26%	-23%	10
O=C(NC1CCCc2ccccc21)c1cnn2c1NC(=C1CC1)C=C2C(F)F (stereo not drawn)	11µM*	·	20µM*	-20%	-25%	·
COc1ccccc1NC(=O)/C(C#N)=C/c1c[nH]c2ccccc12	·	-14%	·	·	·	·
CC(=O)c1cccc(S(=O)(=O)N2CCCC(c3nc4c(nnn4Cc4ccccc4Cl)c(=O)[nH]3)C2)c1 (stereo not drawn)	-18%	-23%	-27%	?	-25%	-70*
CCc1nnc(NC(=O)c2ccc(S(=O)(=O)N3CCCC(C)C3)cc2)o1 (stereo not drawn)	?	0%	?	?	?	37
CC(C)(O)c1cc2ccc(C#Cc3ccsc3)cc2c(=O)o1	?	-35%	?	-1%	-9%	-22
CO/N=C(\Cn1ncc(N2CCCC2)c(Cl)c1=O)c1ccc(Cl)cc1	29µM*	-8%	23µM*	-2%	-14%	-13
O=C(Nc1ncccn1)C1c2ccccc2Oc2ccccc21	1%	5%	-6%	3%	5%	16
O=C(c1cc2ccccc2oc1=O)N(Cc1cccs1)C1CC1	·	10%	·	·	·	·
O=C(NCC1CCN(Cc2cccc(Cl)c2)CC1)C1CCCN(c2ncnc3c2nc2n3CCCCC2)C1 (stereo not drawn)	26µM*	-25%	?	?	21µM*	?
CCOC(=O)C1(Cc2ccccc2)CCN(Cc2cccc3nccnc23)CC1	?	-11%	18µM*	-3%	-11%	-64*
Cc1ccc(C(C)C)c(OCC(=O)NNCC(=O)Nc2cccc(F)c2)c1	15µM*	-2%	15µM*	-8%	0%	?
COc1ccccc1N1CCN(C(c2ccccc2)c2nnnn2CCc2ccccc2)CC1 (stereo not drawn)	18µM*	?	18µM*	-20%	-1%	0
Cc1ccnc(Nc2nc3ccccc3o2)n1	?	-5%	21µM*	?	?	2
Clc1ccc(-c2nc3ccc(Br)cn3c2Cc2ccsc2)cc1	16µM*	?	16µM*	?	-17%	44
SMILES	DT40 TDP1 CPT	12-LOX inh	DT40 TDP1 no CPT	HT1080 IDH1KD tx	HT1080NT lethal	IL1B secr inh
O/N=C1\CCc2cc(Cl)ccc21	-20%	6%	-19%	7%	2%	13
COc1ccc(NC(=O)c2ncoc2-c2cccc(Cl)c2)c(OC)c1	·	7%	·	·	·	·
O=C(O)c1cc(-c2ccc(/C=N/N3C(=O)C4C5C=CC(C6CC56)C4C3=O)o2)ccc1Cl (stereo not drawn)	13%	-11%	3%	6%	6%	31
C1=Nc2ccccc2/C1=C/c1ccccc1	4.5µM*	·	13µM*	·	·	·
COc1ccc(OCc2nn3c(-c4cccc(OC)c4)nnc3s2)cc1	-10%	0%	-21%	-3%	0%	-1
CC(C)c1onc(C(=O)Nc2ccc3c(c2)OCO3)c1[N+](=O)[O-]	?	·	18µM*	0%	-4%	-21
Cc1cc(C(=O)NC2CCCc3c2cnn3-c2ccc(C(C)(C)C)cc2)nn1C (stereo not drawn)	8.2µM*	-2%	16µM*	-16%	13µM*	5
CN1CCN(c2ncc3nc(CCc4ccccc4)c(=O)n(C)c3n2)CC1	23µM*	?	?	·	·	·
Cc1cccc2c(=O)cc(CSCC(=O)Nc3ccc(Cl)cc3)[nH]c12	-27%	-11%	-29%	·	·	·
COc1cccc(Cn2c(=O)c(C)nc3cnc(OCc4ccccc4)nc32)c1	-23%	0%	18µM*	·	·	·
OC(CN1CCN(Cc2ccc3c(c2)OCO3)CC1)c1c[nH]c2ccccc12 (stereo not drawn)	12µM*	19%	?	1%	-3%	?
CN(C(=O)c1ccc(-c2nn(C)c(=O)c3ccccc23)cc1)c1ccccc1	?	13%	16µM*	-10%	-6%	47
Cc1[nH]n(C(N)=S)c(=O)c1N=Nc1ccc(S(=O)(=O)N2CCCCCC2)cc1	?	?	21µM*	-1%	-3%	0
CCCNC(=O)C1(C)CCN(Cc2cccc(OC(=O)c3ccccc3)c2)C1 (stereo not drawn)	-6%	?	1%	11%	0%	-23
O=C(CCC[C@H]1NC[C@@H]2CC1CN(Cc1ccccc1)C2)N1CCC(N2CCCCC2)CC1	·	-4%	·	·	·	·
Cc1nn(-c2ccccc2)c(N)c1C1(O)C(=O)Nc2ccccc21 (stereo not drawn)	-4%	0%	2%	14%	11%	31
COC(=O)[C@@H]1Cc2ncn(C(C)C)c2CN1C(=O)c1ccc(OC)cc1	·	16%[176 µM]	·	·	·	·
COCCNC(=O)C1CCN(Cc2cccc(OCc3ccccc3)c2)CC1	-47%	?	-9%	-4%	2%	-14
COC(=O)c1[nH]c2ccc(C)cc2c1NC(=O)CN1CCN(c2ccccc2)CC1	16µM*	-7%	23µM*	-23%	-27%	-23
